# This is a sample that favours compounds with a hit; in the whole collection about 1.9% have one here.
# PABP polyA inh = blocks human PABP binding to poly(A) RNA; P11940; fluorescence polarization; calls only at 35 µM; 1% of 290,000 active;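 note: calls also rest on retests at 20 µM and on dose response follow-up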
# PABP1 MLLE inh = blocks PAM2 peptide binding to the PABP1 MLLE domain | P11940 | GST-MLLE / FITC-PAM2 fluorescence polarization | inhibition, % at 20 µM | 0.36% of 360,000 active; in the data active = inhibition above about 35%, passing the limit was not always enough;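 note: plate controls were DMSO wells with GST-MLLE for no effect and wells lacking GST-MLLE protein for full effect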
# eIF4H inh = inhibitors of RNA binding by human eIF4H | Q15056 | eIF4H fluorescence polarization binding assay | inhibition, % at 35 µM | 0.94% of 290,000 active | AID 2012;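 note: calls also rest on retests at 20 µM and on dose response follow-up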
# 14-3-3 Bad inh = disrupts binding of bovine 14-3-3 zeta to phospho-Bad peptide; P63103; TR-FRET 14-3-3zeta/Dy647-pBad peptide displacement, 1 h; inhibition, % at 21.7 µM; 0.71% of 220,000 active;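 active = inhibition above about 70%, limit read from the data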;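 note: 0% = full 14-3-3 plus peptide FRET controls and 100% = background without 14-3-3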
# Target sequence (P63103 whole entry, looked up): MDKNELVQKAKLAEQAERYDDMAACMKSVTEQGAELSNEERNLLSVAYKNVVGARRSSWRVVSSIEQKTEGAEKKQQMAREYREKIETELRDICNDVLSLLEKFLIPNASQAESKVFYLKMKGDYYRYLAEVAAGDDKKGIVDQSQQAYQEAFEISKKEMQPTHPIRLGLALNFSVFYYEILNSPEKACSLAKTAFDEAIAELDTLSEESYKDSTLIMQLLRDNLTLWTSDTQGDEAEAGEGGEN
# eIF4E 4G PPI = inhibitors of eIF4E and eIF4G interaction in translation initiation. inhibition, % at 21.7 µM. TR-FRET eIF4E-eIF4GI(517-606) binding, 2 h. P63073+Q04637. 0.37% of 220,000 active;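 active = inhibition above about 30%, limit read from the data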;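 note: 0% = full FRET control wells and 100% = background wells lacking eIF4GI fragment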
# The depositor's hits bear a star; i = inactive; ? = inconclusive; · = no result shown; + = active, no number; [ ] = remark or other dose. Unless noted, the rule behind the calls is not given here.
SMILES,PABP polyA inh,PABP1 MLLE inh,eIF4H inh,14-3-3 Bad inh,eIF4E 4G PPI
COC(=O)c1cc(NC(=O)c2ccccc2)c(=O)oc1C/C=N\OCc1ccc(Cl)cc1Cl,+,-35,72*,0,-10
Cc1sc2nc3ccc(NCc4ccco4)nn3c(=O)c2c1C,i,41*,24,27,-14
Cc1ccc(NC2=CC(=O)CC(C)(C)C2)c(N)c1,+,6,82*,-20,2
COC(=O)[C@@H](NC(=O)Nc1ccc(C(C)=O)cc1)C(C)C,i,1,57*,-4,3
COC(=O)c1ccccc1NC(=O)c1noc2c1CCC2,+,22,83*,4,15
Cc1ccc(NC(=O)CCCN2C(=O)/C(=C/C=C/c3ccccc3)SC2=S)cc1,i,-3,-5,4,0
CCC(C)[C@H]1COCCS(=O)(=O)N1Cc1ccccc1 (some centres undefined),i,3,-6,·,·
O=C1CC(=O)c2c1cccc2[N+](=O)[O-],+,·,65*,31,29
Cc1cc(C(=O)CSc2nn3c(=O)c(C(C)(C)C)nnc3s2)c(C)n1C,+,-32,38*,-14,-5
CCOC(=O)C[C@H]1c2ccc(C(F)(F)F)cc2S(=O)(=O)N1C(C)(C)C,·,-15,·,·,·
Cc1cc(-c2nnc(CCC(=O)NCc3ccc(OC(F)(F)F)cc3)o2)no1,i,-19,-6,·,·
CCc1c(Cl)nc(N)nc1Nc1ccccc1C,·,-54,·,·,·
COC(=O)C(C)(C(=O)OC)c1ccccc1[N+](=O)[O-],+,0,?,-9,-3
Cc1ccc(NC(=O)CSc2nnc3c(n2)[nH]c2ccccc23)cc1,i,-9,-1,·,·
CCOc1cccc2cc(-c3nnc(NCc4ccc5c(c4)OCO5)s3)c(=O)oc12,i,-12,-12,83*[fluorescence artefact?],-7
Cc1cc(C)cc(OCC(=O)O/N=C(\N)c2cccnc2)c1,i,1,-7,-2,3
O=C(O)c1cc(-c2ccco2)nn1-c1cccc(Cl)c1,+,-22,83,67,29
Cc1ccc(S(=O)(=O)N2CCOCC2)cc1C(=O)OCC(=O)Nc1ccc(Cl)cn1,·,0,·,·,·
COc1ccccc1NC(=O)CSc1nc(N)c(C#N)cc1C#N,i,-73,87*,11,2
COc1ccc(C2CC(C)=C(C#N)S(=O)(=O)C2C#N)cc1 (centres undefined),i,4,0,-6,-10
Cc1cc(C=O)sc1[B-](F)(F)F,·,11,·,·,·
CCN1CCN(CCNC(=O)c2ccc3c(c2)N(Cc2ccc(F)cc2)C(=O)/C(=C/c2ccccc2)S3)CC1,i,4,-6,52,37*
O=C1NN(c2cccc(Br)c2)C(=O)/C1=C/c1ccc(-c2cc([N+](=O)[O-])ccc2O)o1,i,-10,96*,80*,34*
Cc1cccc(N(CC(N)=O)C2SC(=O)N(c3ccccc3)C2=O)c1 (centres undefined),i,41*,5,6,-17
CCCCCC(=O)NC(NC(=S)NC1CCS(=O)(=O)C1)C(Cl)(Cl)Cl (centres undefined),i,-5,-6,-13,40*
SMILES,PABP polyA inh,PABP1 MLLE inh,eIF4H inh,14-3-3 Bad inh,eIF4E 4G PPI
COc1cc(CN2CCC(C(=O)NC3CCCC3)CC2)cc(Br)c1O,i,2,-3,30,4
CC(=O)NC(=S)c1c(N)n(Cc2ccccc2)c(=O)n(C)c1=O,i,·,-11,6,2
Cc1ccc(/C=C2/Sc3ccc(C(=O)N4CCN(C)CC4)cc3NC2=O)cc1,+,46*,88,·,·
CCOC(=O)CC1Sc2ccccc2NC1=O (centres undefined),i,3,7,-9,6
COc1ccc(-n2cccc2/C=C2\C(=N)N3N=C(c4ccco4)SC3=NC2=O)cc1,i,-20,44,82*,46*
COc1cc(/C=C/C(=O)O)cc(S(=O)(=O)N(CC(C)C)CC(C)C)c1OC,i,-2,-5,-9,-4
CC(=O)c1ccc(NC(=O)c2cn(C)c(=O)c3ccccc23)cc1,·,-2,·,·,·
COc1cc(C2C(C#N)=C(SC)NC3=C2C(=O)CCC3)ccc1O (centres undefined),i,18,-1,-9,3
Cc1cc(N2CCOCC2)nc(NCc2ccccc2)n1,i,3,-4,-1,-3
COc1ccc(NC(=O)C2CC(=O)N(c3ccccc3F)C2)cc1S(=O)(=O)N1CCCCC1 (centres undefined),·,-14,·,·,·
CCOC(=O)N1CCN(CCC(=O)c2ccc(OC)cc2)CC1,i,14,-7,-10,0
COCC(C)n1c(SCC(=O)Nc2nccs2)nc2ccccc2c1=O (centres undefined),·,44*,·,·,·
Cc1ccnc(N/C=C(\C#N)c2nc(-c3cccc(Br)c3)cs2)c1,i,i,?,65,-4
COc1ccc(OCc2cc(C(=O)O)c(C)o2)cc1,+,·,?,31,4
COc1cc(CCCN2C(=O)C(=O)NC[C@@H]2C(C)O)cc(OC)c1OC (some centres undefined),i,-5,1,-5,2
CC1CCN(c2ccccc2NC(=S)NC(=O)c2ccco2)CC1,·,46*,·,·,·
CCc1nc2c(c(=O)c3ccccc3n2C)c(=O)n1CCc1ccc(OC)cc1,i,·,5,88*,0
COc1ccc2c(c1)O/C(=C\c1ccco1)C2=O,i,-13,50,7,-3
Cc1cccc(C(=O)NC(C)C(c2cccs2)N2CCOCC2)c1 (centres undefined),i,-7,-7,-5,97*
Cc1cccc(N=C2NC(=O)/C(=C/c3cccn3C)S2)c1C,i,-62,6,3,1
COc1cc(C)c(C(=O)Oc2cc(C)c(C(=O)O)c(O)c2C)c(O)c1C,·,0,·,·,·
CCN(CC)CC#CC(O)(c1ccccc1)c1ccccc1,i,0,-7,-13,0
COc1ccc(S(=O)(=O)CCC(=O)N2c3ccccc3CC2C)cc1 (centres undefined),i,0,-7,9,4
